# Screening data as filed in PubChem BioAssay.
# This is a sample that favours compounds with a hit; in the whole collection about 19% have one here.
# DT40 TDP1 CPT – growth inhibition of DT40 Tdp1-/-;hTDP1 cells with camptothecin (screen for TDP1 inhibitors) | chicken DT40 Tdp1-/-;hTDP1 cells + 20 nM CPT, ATP luminescence, 48 h | 12% of 420,000 active | Potency, µM (doses to about 46.2 µM), for inactives: at the highest dose activity change, negative = growth inhibition, hits mostly inhibitors; note: nearly all actives have a fitted effect of over 55% in size
#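 Chicken DT40 Tdp1-/- cells stably complemented with human TDP1 were seeded at 400 cells/well in medium containing 20 nM camptothecin, exposed to pin-transferred compounds, and grown at 37 °C for at least 48 hr. Viability was read as ATP luminescence.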
# DT40 TDP1 no CPT – qHTS for Inhibitors of human tyrosyl-DNA phosphodiesterase 1 (TDP1): qHTS in cells in absence of CPT; DT40 Tdp1-/- hTDP1 cells, no CPT, ATP luminescence, 48 h; AID 686978, 2013; 15% of 420,000 active; Potency, µM (series often up to 46.2 µM), inactives show at the highest dose activity change, negative = growth inhibition, most hits filed as inhibitors; note: nearly all actives have a fitted effect of over 55% in size
#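 Growth of hTDP1-complemented DT40 Tdp1-knockout cells is measured by ATP luminescence after at least 48 hr compound exposure at 37 °C, with DMSO substituting for the 20 nM CPT used in the parallel screen.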
# KB-V1 cytotox – kills drug-selected multidrug resistant KB-V1 cells; KB-V1 MDR cells viability, CellTiter-Glo, 72 h; Potency, µM (titrated, usually from 46.1 µM), hits mostly cytotoxic; 3.4% of 400,000 active; note: nearly all actives have a fitted effect of over 60% in size
#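 Readout: CellTiter-Glo luminescence, 10 min after addition. Cells: KB-V1 MDR subline, 72 h at 37 degrees C with compound. Analysis: corrected, normalized data fitted to concentration-effect curves.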
# HT1080NT lethal – kills 2HG-producing HT-1080-NT fibrosarcoma cells. HT-1080-NT fibrosarcoma viability, CellTiter-Glo ATP luminescence, 48 h. Potency, µM (doses to about 46.1 µM), without a hit: at the highest dose activity, negative = less viability, usual class: cytotoxic. 1.6% of 360,000 active;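 note: NT is the 2HG producing partner of a matched IDH1 knockdown line; 0% = DMSO-treated cells and -100% = media-only wells without cells; nearly all actives have a fitted effect of over 55% in size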
#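 Viability of the 2HG-overproducing fibrosarcoma line after 48 hours of compound exposure at 37 degrees C was determined by luminescence with CellTiter-Glo, and concentration-effect curves were then fitted and categorized.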
# HT1080 IDH1KD tx – HT-1080 IDH1 knockdown cell toxicity (counter line). HT-1080 IDH1 knockdown viability, ATP luminescence, 48 h. Potency, µM (series often up to 46.1 µM), for inactives: top-dose activity, negative = toxicity, most hits filed as cytotoxic. 2% of 360,000 active. AID 686971;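 note: 0% = DMSO wells and -100% = cell-free medium wells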
#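 Viability of IDH1-knockdown HT-1080 fibrosarcoma cells was assessed by CellTiter-Glo after 48 h at 37 °C with titrated compound; concentration-effect curves were classified by fit quality and response size.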
# KB-3-1 tox – kills parental KB-3-1 adenocarcinoma cells; AID 1347075; KB-3-1 viability, CellTiter-Glo ATP luminescence, 72 h; Potency, µM (titrated, usually from 46.1 µM), actives largely listed as cytotoxic; 1.4% of 400,000 active; note: nearly all actives have a fitted effect of over 60% in size
#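 Here the drug-naive KB-3-1 line serves as comparator for MDR sub-line selectivity; cells received compound titrations, 72 h at 37 °C, then CellTiter-Glo readout.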
# The depositor's hits bear a star; i = inactive; u = inconclusive; x = no result given; [ ] = remark or other dose. Calls come from the whole dose curve; as a rule, active = well fitted curve in the direction sought with a large enough effect; inconclusive = small, poorly fitted or top-dose-only effect, or another doubt; inactive = no such curve, though single readings can be large; an effect the other way counts as inactive or inconclusive. Unless noted, % is set by controls: 0 for no effect and ±100 for the full control effect; potency is the fitted concentration of half-maximal effect.
SMILES,DT40 TDP1 CPT,DT40 TDP1 no CPT,KB-V1 cytotox,HT1080NT lethal,HT1080 IDH1KD tx,KB-3-1 tox
CC[C@H](CC[C@@H](C)[C@H]1CC[C@H]2[C@@H]3CC=C4C[C@@H](O)CC[C@]4(C)[C@H]3CC[C@]12C)C(C)C,7%,4%,x,x,x,x
O=C(COc1ccccc1C(=O)Nc1ccccc1)Nc1ccccc1Cl,u,u,x,-20%,-1%,x
CCOc1ccc(CCNC(=O)c2cc3c(C)nccc3[nH]c2=O)cc1OCC,12µM*,13µM*,u,-3%,u,i
O=C(/C=C/c1cccc(Cl)c1)c1nc2ccccc2[nH]1,12µM*,9.2µM*,i,u,u,u
CCCOc1ccc(-c2c(C(=O)N/N=C(\C)COc3ccccc3)nnn2-c2nonc2N)cc1,-28%,9%,i,-15%,-10%,i
COc1ccc(-n2c(=S)[nH]c3cc(C(=O)Nc4ccccc4OC)ccc3c2=O)c(OC)c1,-21%,u,i,-17%,-22%,i
Cc1nn(-c2ccccn2)c2c1C(=O)CC(C)(C)C2N=[N+]=[N-] (stereo not drawn),u,u,i,-9%,-20%,i
CCC1CN(C(=O)Nc2ccccc2C(F)(F)F)c2ccccc2O1 (stereo not drawn),6%,2%,x,x,x,x
COc1ccc(C(=O)N2CCCC(c3nc(-c4ccc(OC)c(OC)c4)no3)C2)c(OC)c1 (stereo not drawn),u,u,4.1µM*,-4%,-8%,i
Cc1n[nH]c(C)c1S(=O)(=O)N1CCCC(C(=O)NC2CCCc3ccccc32)C1 (stereo not drawn),21µM*,18µM*,i,-3%,0%,i
O=C(CC(=O)c1ccccc1O)c1ccc(F)cc1,10µM*,12µM*,u,u,u,u
COc1cc(NCCCNC(C)C)c2nccc(C)c2c1,u,u,i,-2%,-21%,u
NC(=O)c1cccc(-c2coc3c(C(=O)NCc4ccccc4)cccc23)c1,u,18µM*,i,u,u,i
Cc1cccc2cc(C(c3nnnn3Cc3ccccc3)N3CCCc4ccccc43)c(=O)[nH]c12 (stereo not drawn),13µM*,16µM*,i,0%,-1%,i
CCN(CC)CCNC(=O)c1ccc(-c2nc(CN3CCc4ccccc43)c(C)o2)cc1,x,x,u,x,x,i
O=C(Nc1cc(C(F)(F)F)ccc1N1CCCCC1)c1cccc([N+](=O)[O-])c1,u,16µM*,16µM*,-1%,-4%,i
COc1ccc(/C=N/NC(=O)c2cccc([N+](=O)[O-])c2)cc1OC(=O)c1ccccc1,16µM*,15µM*,u,-26%,u,u
CCCN1CCN(C(=O)Cn2c(-c3cccs3)cc3cc(F)ccc32)CC1,12µM*,-70%,i,x,x,i
C=C1CC2C(CCC3(C)C2CCC3(O)C(C)=O)C2(C)CCC(=O)C=C12 (stereo not drawn),u,26µM*,21µM*,u,-29%,21µM*
O=C(Nc1nccs1)c1ccc(Br)c(S(=O)(=O)N2CCOCC2)c1,-1%,u,i,5%,-4%,i
CN(Cc1cccc(F)c1)C(=O)C1CC(=O)N(Cc2ccco2)C1 (stereo not drawn),-1%,-22%,i,0%,2%,i
Cc1cc(C)c(C)c(S(=O)(=O)N2CCC(C(=O)N3CC(C)CC(C)C3)CC2)c1C (stereo not drawn),18µM*,26µM*,u,-2%,-10%,i
COC(=O)c1ccc(-c2csc(NC(=O)c3c(C)noc3C)n2)cc1,16µM*,21µM*,i,-22%,-28%,i
Cc1[nH]c2c(ccc3ccccc32)c1C1C(CCN)C1(C)C (stereo not drawn),u,23µM*,u,-23%,-15%,u
COc1ccc(CS(=O)(=O)c2ncn[nH]2)cc1,14%,6%,i,7%,16%,i
SMILES,DT40 TDP1 CPT,DT40 TDP1 no CPT,KB-V1 cytotox,HT1080NT lethal,HT1080 IDH1KD tx,KB-3-1 tox
Clc1cccc(C2=NC(c3cccs3)=Nc3ccc(Br)cc3N2)c1,16µM*,15µM*,i,x,x,i
COc1ccc(S(=O)(=O)c2cnc3ccc(OC)cc3c2N2CCC3(CC2)OCCO3)cc1,8.2µM*,3.3µM*,u,-23%,-28%,i
Cc1ccc(-c2cc(C(=O)N3CCN(c4ccc(O)cc4)CC3)c3ccccc3n2)cc1,u,u,i,u,u,u
Nc1cccc(C(=O)OCC(=O)c2ccccc2)c1,-21%,-21%,i,u,24%,i
Nc1ccc(/C=C/c2ccnc3ccccc23)c(N)c1,10µM*,u,i,x,x,i
COc1ccc(/C=C2\N=C(c3c(-c4ccccc4)noc3C)OC2=O)cc1OC,4%,-17%,i,13%,22%,i
O=C(Nc1ccccc1)c1ccc(Nc2c([N+](=O)[O-])cc([N+](=O)[O-])c3ccccc23)cc1,7.3µM*,10µM*,i,-13%,-21%,u
CCC(=O)c1ccc(N2CCN(C(=O)c3ccccc3F)CC2)c(F)c1,10µM*,21µM*,i,-2%,-1%,i
Cc1ccc(N(C(=O)c2snc(C(N)=O)c2N)C(CC(C)C)C(=O)NC2CCCC2)cc1 (stereo not drawn),u,u,i,u,6%,i
Cc1ccc(Cc2cnc(NC(=O)c3ccco3)s2)cc1,-85%,u,18µM*,-15%,-5%,i
CCCn1c(SC(C)C(=O)NC2CCCC(C)C2C)n[nH]c1=O (stereo not drawn),u,u,i,3%,-4%,i
O=C(c1cccs1)N1C[C@@H](n2cc(C3CC3)nn2)[C@H](O)C[C@@H]1c1ccccc1,-3%,u,i,-2%,1%,i
COc1ccc(N(C)S(=O)(=O)c2cccc(C(=O)Nc3nc(C)cs3)c2)cc1,-57%,-54%,u,5%,3%,i
CCOc1cc(N2CCOCC2)c(OCC)cc1NC(=O)c1ccc(S(C)(=O)=O)cc1,-2%,-21%,i,12%,3%,i
CC(=O)c1ccc(NC(=O)C2CCN(S(=O)(=O)c3ccc4c(c3)CCCN4C(=O)C3CCC3)CC2)cc1,12µM*,u,i,x,x,i
CCC1CN(CCNC(=O)c2cccnc2OC)Cc2cc(OC)ccc2O1 (stereo not drawn),4%[9.04 µM],u,x,x,x,x
COc1ccc(S(=O)(=O)N(C)C)cc1NC(=O)COC(=O)c1nn(C)c(=O)c2ccccc12,0%,1%,i,u,10%,i
COc1ccc(NC(=O)Nc2cccc3c2O[C@H](CN(C)S(=O)(=O)c2ccccc2)[C@@H](C)CN([C@H](C)CO)C3=O)cc1,18µM*,u,i,-8%,u,i
Cc1ccnc(Nc2nc(-c3sc(C)nc3C)cs2)c1,15µM*,u,u,u,u,u
